{"source": "PubChem BioAssay (EPA / NIEHS)", "note": "Where “and” joins values, the source holds several entries; their conditions need not be identical. Equal values may be shown once. Calls of active or inactive are those of the source. Rule for the calls: active = hit-call score of the fitted dose curve at least 0.9, where 1 is the maximum; inactive = score below 0.9.", "data": [{"read-out": "Collagen III, COL3A1 (gene 1281)", "test": "BSK_MyoF_CollagenIII: BioMAP Diversity Plus: MyoF Assay for Collagen III Biomarker Activity (AID 2284239)", "details": "primary human lung fibroblasts", "description": "BSK_MyoF is a cell-based, multiplexed-readout assay that uses lung fibroblasts, […], with measurements taken at 24 hours after chemical dosing in a microplate: 96-well plate.BSK_MyoF_CollagenIII is an assay component measured in the BSK_MyoF assay. It measures Collagen III antibody related to regulation of gene expression using ELISA technology.Data from the assay component BSK_MyoF_CollagenIII was analyzed at the endpoint, BSK_MyoF_CollagenIII, in the positive analysis fitting direction relative to DMSO as the negative control and baseline of activity. Using a type of binding reporter, gain or loss-of-signal activity can be used to understand protein changes. To generalize the intended target to other relatable targets, this assay endpoint is annotated to the 'cell adhesion molecules' intended target family, where the subfamily is 'collagen'.\nThe levels of cell surface (or secreted, indicated by the prefix \"s\") biomarker endpoints were measured by ELISA. Overt cytotoxicity to cells in confluent adherent cultures (all systems other than the BT system) was assessed by measuring total protein levels using sulforhodamine B (SRB) staining in parallel cultures at the time of biomarker measurements, indicated as SRB endpoints. For proliferation assays for adherent cell types, individual cell types are cultured at sub-confluence and relative cell numbers quantified by SRB staining at time points optimized for each system (48 h: 3C and CASM3C systems; 72 h: BT and HDF3CGF systems; 96 h: SAg system). SRB was performed by staining cells with 0.1% SRB after fixation with 10% TCA and reading wells at 560 nm.Viability and proliferation of PBMC (T cells) was quantified by Alamar Blue reduction for the SAg and BT systems. For PBMC viability (referred to as PBMC Cytotoxicity within the assay endpoint names), cells were plated (75,000/well in a 96-well plate) and then chemical samples added for 1 h before addition of activators, SEB and TSST-1 (20 ng/mL final concentration each). Cells were incubated for 90 h. Then, Alamar Blue (20 uL/well) (Invitrogen, Cat DAL1100) was added for 6 h, and the plates were read with a fluorescence microplate reader at 546/580 nm (excitation/emission). For PBMC proliferation, cells were plated and activated as above but incubated for only 16 h prior to addition of Alamar Blue. Plates were read after 6 h.", "values": [{"smiles": "CCCCNc1ccccc1", "outcome": "inactive"}, {"smiles": "CCCCCCCOC(=O)c1ccccc1C(=O)OCCCCCCC", "outcome": "inactive"}, {"smiles": "COC(=O)CCC(F)(F)C(F)(F)C(F)(F)C(F)(F)F", "outcome": "inactive"}, {"smiles": "FC(F)(F)C(F)(F)C(F)(F)C(F)(F)C(F)(F)C(F)(F)C(F)(F)Br", "outcome": "inactive"}, {"smiles": "FC1CC(F)(F)C(F)(F)C1(F)F", "note": "(stereo not given)", "outcome": "inactive"}, {"smiles": "FC(F)(F)C(F)(F)C(F)(F)C(F)(F)C(F)(F)C(F)(F)CC1CO1", "note": "(stereo not given)", "outcome": "inactive"}, {"smiles": "FC(F)(F)C(F)(F)C(F)(F)C(F)(F)CCI", "outcome": "inactive"}, {"smiles": "O=C(O)C(F)(F)C(F)(F)C(F)(F)F", "outcome": "inactive"}, {"smiles": "O=C(O)C(F)(F)C(F)(F)C(F)(F)C(F)(F)C(F)(F)C(F)(F)C(F)(F)C(F)(F)Cl", "AC50": "17.6 µM (active) and 18.3 µM (active)"}, {"smiles": "CCCCCCCCCCCCCCCC[N+](C)(C)Cc1ccccc1", "AC50": "1.73 µM (active)"}, {"smiles": "C=CC(F)(F)C(F)(F)C(F)(F)C(F)(F)C(F)(F)C(F)(F)C(F)(F)C(F)(F)C=C", "outcome": "inactive"}, {"smiles": "CCc1c(Br)c(Br)c(Br)c(Br)c1Br", "outcome": "inactive"}, {"smiles": "CC(CCl)OP(=O)(OC(C)CCl)OC(C)CCl", "note": "(stereo not given)", "outcome": "inactive"}, {"smiles": "CCc1ccc(C(c2ccc(CC)cc2)C(Cl)Cl)cc1", "AC50": "8.17 µM (active)"}, {"smiles": "CC(C)(C)C(=O)CC(=O)C(F)(F)C(F)(F)C(F)(F)F", "outcome": "inactive"}, {"smiles": "C=C(C)C(=O)OCC(F)(F)C(F)(F)C(F)(F)C(F)(F)C(F)(F)C(F)(F)C(F)(F)F", "outcome": "inactive"}, {"smiles": "FC(F)(Br)C(F)(F)C(F)(F)C(F)(F)C(F)(F)C(F)(F)Br", "outcome": "inactive"}, {"smiles": "O=C(O)C(F)(OC(F)(F)C(F)(OC(F)(F)C(F)(F)C(F)(F)F)C(F)(F)F)C(F)(F)F", "note": "(stereo not given)", "outcome": "inactive"}, {"smiles": "OCC(F)(F)C(F)(F)C(F)(F)F", "outcome": "inactive"}, {"smiles": "FC(F)(F)C(F)(F)C(F)(F)C(F)(F)C(F)(F)C(F)(F)CCS", "outcome": "inactive"}, {"smiles": "O=C(O)C(F)(F)C(F)(F)OC(F)(F)F", "outcome": "inactive"}, {"smiles": "O=S(=O)(OCC(F)F)C(F)(F)F", "outcome": "inactive"}, {"smiles": "O=C(O)C(F)(F)C(F)(F)C(F)F", "outcome": "inactive"}, {"smiles": "FC(F)(F)C(F)(F)C(F)(F)C(F)(F)C(F)(F)C(F)(F)C(F)(F)I", "AC50": "5.06 µM (active) and 4.85 µM (active)"}, {"smiles": "O=P(O)(O)OCCC(F)(F)C(F)(F)C(F)(F)C(F)(F)C(F)(F)C(F)(F)F", "outcome": "inactive"}, {"smiles": "CC(=O)Nc1ccc(N=Nc2cc(C)ccc2O)cc1", "outcome": "inactive"}, {"smiles": "OCCCC(F)(F)C(F)(F)C(F)(F)F", "outcome": "inactive"}, {"smiles": "C=CC(F)(F)C(F)(F)C(F)(F)C(F)(F)C(F)(F)C(F)(F)C(F)(F)C(F)(F)F", "outcome": "inactive"}, {"smiles": "OCCCC(F)(F)C(F)(F)C(F)(F)C(F)(F)C(F)(F)C(F)(F)C(F)(F)F", "AC50": "46.9 µM (active) and 52.2 µM (active)"}, {"smiles": "OCC(F)(F)C(F)(F)C(F)(F)C(F)(F)C(F)(F)C(F)F", "outcome": "inactive"}, {"smiles": "C=CC(=O)OCC(F)(F)C(F)(F)C(F)(F)C(F)(F)C(F)(F)C(F)(F)C(F)(F)F", "outcome": "inactive"}, {"smiles": "O=C(O)C(F)(OC(F)(F)C(F)(OC(F)(F)C(F)(OC(F)(F)C(F)(F)C(F)(F)F)C(F)(F)F)C(F)(F)F)C(F)(F)F", "note": "(stereo not given)", "outcome": "inactive"}, {"smiles": "FC(F)(F)C(F)(F)CNCC(F)(F)C(F)(F)F", "outcome": "inactive"}, {"smiles": "CS(C)(=O)=O", "outcome": "inactive"}, {"smiles": "O[Si](c1ccccc1)(c1ccccc1)c1ccccc1", "AC50": "31.5 µM (active)"}, {"smiles": "C=CC/C=C/C/C=C/C/C=C/C", "outcome": "inactive"}, {"smiles": "C=CC(=O)OCC(F)(F)C(F)(F)C(F)(F)C(F)(F)COC(=O)C=C", "AC50": "12.1 µM (active) and 14.6 µM (active)"}, {"smiles": "FC(F)(I)C(F)(F)C(F)(F)C(F)(F)I", "AC50": "53.1 µM (active) and 54.9 µM (active) and 54.2 µM (active)"}, {"smiles": "O=C(O)C(F)(F)C(F)(F)C(F)(F)C(F)(F)F", "outcome": "inactive"}, {"smiles": "FC(F)(F)C(F)(F)C(F)(F)C(F)(F)C(F)(F)C(F)(F)C(F)(F)C(F)(F)F", "outcome": "inactive"}]}]}
